Source: PubChem
CD11b adhes inh: inhibitors of CD11b/CD18 adhesion to fibrinogen, primary screen, K562 cells, luminescence | Integrin beta-2 (Homo sapiens) + Integrin alpha-M (Homo sapiens), P05107+P11215 | ATPlite luminescence; Mn2+ added to activate the integrin | inhibition, % at 10 µM | hit rate 0.54% among 93,000 | AID 1497, 2009;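 active means primary inhibition of 50% or more at 10 µM, then 40% or more on retest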
Target sequence (P05107 whole entry, looked up, other chains not shown): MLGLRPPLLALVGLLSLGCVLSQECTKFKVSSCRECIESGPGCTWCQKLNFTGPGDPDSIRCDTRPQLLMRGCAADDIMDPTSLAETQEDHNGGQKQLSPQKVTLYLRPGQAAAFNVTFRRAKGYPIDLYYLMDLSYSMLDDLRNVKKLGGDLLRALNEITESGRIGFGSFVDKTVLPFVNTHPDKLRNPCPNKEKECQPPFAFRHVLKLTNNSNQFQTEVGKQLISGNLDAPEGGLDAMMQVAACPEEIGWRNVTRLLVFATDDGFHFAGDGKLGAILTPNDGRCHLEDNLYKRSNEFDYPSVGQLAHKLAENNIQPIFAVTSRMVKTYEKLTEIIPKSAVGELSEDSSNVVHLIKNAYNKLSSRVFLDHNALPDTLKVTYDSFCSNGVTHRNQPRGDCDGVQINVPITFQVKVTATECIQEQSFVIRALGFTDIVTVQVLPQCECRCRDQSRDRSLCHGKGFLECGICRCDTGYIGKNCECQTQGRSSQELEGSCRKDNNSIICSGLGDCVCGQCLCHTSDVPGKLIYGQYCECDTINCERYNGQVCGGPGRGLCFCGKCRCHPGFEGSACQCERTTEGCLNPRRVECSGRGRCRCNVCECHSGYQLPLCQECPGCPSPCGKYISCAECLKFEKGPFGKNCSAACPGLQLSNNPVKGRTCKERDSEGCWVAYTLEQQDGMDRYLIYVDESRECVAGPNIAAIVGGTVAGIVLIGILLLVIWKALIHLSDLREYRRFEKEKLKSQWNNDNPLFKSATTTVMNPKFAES
CYP2C9 inh: blockers of cytochrome P450 2C9 activity – biochemical, luminescence, ADME assay, primary screen; P11712; CYP2C9 Supersomes, luciferin-H conversion; inhibition, % at 5 µM; hit rate 20% among 96,000; AID 777, 2007;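 active means blocking of liver enzyme CYP2C9 beyond about 50% at 5 µM, limit read from the data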
CYP2C9 act: human CYP2C9 activators, primary screen, biochemical, luminescence. activation factor at 5 µM. recombinant CYP2C9, luciferin-H conversion; hits give high values; factor 1 = untreated enzyme, 0 = blocked. hit rate 1.4% among 96,000. Cytochrome P450 2C9 (Homo sapiens), P11712;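 active means activation factor of 2 or more for CYP2C9 at a 5 µM dose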;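 further: 0 = sulfaphenazole-blocked wells and 1 = vehicle-only wells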
CYP2C19 inhib: blockers of cytochrome P450 2C19 activity – biochemical, luminescence, ADME assay, primary screen | P33261 | CYP2C19 Supersomes, luciferin-H EGE luminescence, 30 min | inhibition, % at 5 µM | hit rate 21% among 96,000 | AID 778, 2007;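 active means CYP2C19 inhibition above a set limit at 5 µM in the primary screen, cut at about 50% in these data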;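 further: plate controls were negative control wells for no effect and 2.5 mM tranylcypromine positive control for full effect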
Mac1 fbg enh: enhancers of CD11b/CD18 adhesion to fibrinogen, primary screen, K562 cells, luminescence; Integrin beta-2 (Homo sapiens) + Integrin alpha-M (Homo sapiens), P05107+P11215; ATPlite luminescence; activation, % at 10 µM; hit rate 0.07% among 93,000; AID 1499, 2009;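 active means 10 µM primary screen giving 50% or more activity, confirmed by 40% or more on retest at that dose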
CYP2C19 activ: human CYP2C19 activators, primary screen, biochemical, luminescence | activation factor at 5 µM | recombinant CYP2C19, luciferin-H EGE luminescence; hits give high values; 0 = fully inhibited enzyme, 1 = untreated enzyme | 96,000 tested, under 10 active | Cytochrome P450 2C19 (Homo sapiens), P33261;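 active means activation factor of at least 2 at 5 µM in the primary screen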;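 further: 0 = wells with 2.5 mM tranylcypromine and 1 = vehicle-only wells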
* hit, by the source's call; x = no result given. Rows were chosen to be rich in hits. Some 28% of all compounds tested hit in one or more screens of this group.

SMILES | CD11b adhes inh | CYP2C9 inh | CYP2C9 act | CYP2C19 inhib | Mac1 fbg enh | CYP2C19 activ
CCSC1=C(C#N)C(c2ccc(F)cc2)CC(=O)N1 (stereo unspecified) | -6 | 10 | 0.9 | 38 | -1 | 0.6
CCOC(=O)c1c(NC(=O)CN(C)C)sc(C(=O)N(CC)CC)c1C | x | 38 | 0.6 | 30 | x | 0.7
CCCCNC(=O)COC(=O)c1cc(C)nc2ccccc12 | 10 | -160 | 2.6* | 75* | -7 | 0.3
CCC1CCc2c(sc(NC(=O)CSc3nc(-c4ccco4)cc(C(F)(F)F)n3)c2C#N)C1 (stereo unspecified) | -21 | 89* | 0.1 | 69* | 2 | 0.3
O=C(CN1CCN(c2ccccc2F)CC1)c1ccc2cc[nH]c2c1 | -8 | 31 | 0.7 | 24 | 0 | 0.8
O=C(Nc1ccc2c(c1)OCO2)C(c1ccc(Cl)cc1)N1CCN(C(=O)c2ccco2)CC1 (stereo unspecified) | 7 | 95* | 0.1 | 75* | 1 | 0.3
Cc1nn(C)c(C)c1S(=O)(=O)N1CCC(C(=O)NCCC2=CCCCC2)CC1 | 2 | -110 | 2.1* | -16 | -1 | 1.2
COc1ccccc1C(=O)NCC(=O)Nc1ccccc1 | 8 | 9 | 0.9 | 51* | 7 | 0.5
COc1ccc(C(=O)OCC(=O)Nc2ccc(F)c(F)c2)cc1OC | -24 | 29 | 0.7 | 58* | -2 | 0.4
O=C1c2ccccc2NC2CCCCC12 (stereo unspecified) | -2 | -411 | 5.1* | 1 | 3 | 1
CCn1c(=O)cc(OCC(=O)N2CCCC2)c2ccccc21 | -4 | -7 | 1.1 | -11 | -2 | 1.1
CN1CCN(S(=O)(=O)c2ccc(Cc3ccc(S(=O)(=O)N4CCN(C)CC4)cc3)cc2)CC1 | -9 | 14 | 0.9 | 15 | -3 | 0.8
O=[N+]([O-])/C=C/c1cn(Cc2ccc(F)cc2)c2ccccc12 | x | 13 | 0.9 | 46 | x | 0.5
COc1ccc(NC(=O)CCS(=O)(=O)c2cccc3nonc23)c(OC)c1 | 3 | 8 | 0.9 | 44 | 0 | 0.6
Cc1ccc(S(=O)(=O)CCC(=O)c2ccc(O)cc2O)cc1 | 1 | -91 | 1.9 | 70* | 0 | 0.3
Cc1ccc(-c2nc(-c3cccnc3)no2)c(C)c1 | 34 | 14 | 0.9 | 52* | 3 | 0.5
CC(C)(O)C#Cc1ccccc1C(=O)NC(CC(N)=O)C(=O)O (stereo unspecified) | 2 | -8 | 1.1 | -4 | 0 | 1
Cc1nc(SCC(=O)Nn2c(-c3ccccc3)nc3ccccc3c2=O)n[nH]1 | -1 | 30 | 0.7 | 0 | 0 | 1
CCC(C)N1C(=O)C2C(C(=O)Nc3cccc(OC)c3)C3C=CC2(O3)C1C(=O)NC1CCCCC1C (stereo unspecified) | -7 | 12 | 0.9 | 8 | 29 | 0.9
CN1CCN(c2nc3nonc3nc2N2CCN(C)CC2)CC1 | -10 | 8 | 0.9 | 5 | 3 | 0.9
COc1cccc(Oc2nnnn2-c2ccccc2)c1 | -6 | 25 | 0.8 | 60* | 0 | 0.4
CCCCOC(=O)c1c(C)oc2ccc(NS(=O)(=O)c3ccc4c5c(cccc35)C(=O)N4)cc12 | 24 | 96* | 0 | 66* | -5 | 0.3
Cc1ccc(C2C(C#N)=C(N)Oc3c2oc(CO)cc3=O)o1 (stereo unspecified) | 5 | -3 | 1 | -13 | 1 | 1.1
COc1cc2c(cc1OC)C1=C(C#N)CN(C3CCCCC3)CN1CC2 | -11 | 52* | 0.5 | 68* | 6 | 0.3
C/C(=N\N=C\c1ccccc1)c1nnn(-c2nonc2N)c1C | -1 | 39 | 0.6 | 25 | 8 | 0.7
SMILES | CD11b adhes inh | CYP2C9 inh | CYP2C9 act | CYP2C19 inhib | Mac1 fbg enh | CYP2C19 activ
COc1ccc(C(O)c2nc3ccccc3n2C)cc1OC (stereo unspecified) | 39 | 7 | 0.9 | 29 | -6 | 0.7
CC1(C)C2CCC13CS(=O)(=O)N[C@@H]3C2 (stereo partly specified) | -14 | 10 | 0.9 | 10 | 1 | 0.9
COC(=O)CC1=C(C(=O)OC)C(c2ccncc2)C(C#N)=C(N)O1 (stereo unspecified) | -34 | 80* | 0.2 | 80* | -2 | 0.2
COc1ccc(-n2nnnc2-c2cn(C)nc2C(F)(F)F)cc1 | x | 16 | 0.8 | 50 | x | 0.5
CC(C)(C)n1nnnc1C(c1cccs1)N(Cc1ccccc1)Cc1cccnc1 (stereo unspecified) | x | 29 | 0.7 | 48 | x | 0.5
Cc1ccc(Cl)cc1N(Cc1ccc(C(=O)NCc2cccnc2)cc1)S(=O)(=O)c1ccccc1 | 30 | 58* | 0.4 | 36 | -3 | 0.6
CCOCCOC(=O)C1=C(C)NC2=C(C(=O)CC(c3cccs3)C2)C1c1ccsc1 (stereo unspecified) | 2 | 34 | 0.7 | 19 | 0 | 0.8
